Bioassay records: PubChem, National Center for Advancing Translational Sciences (NCATS)
Rows were chosen to be rich in hits. Some 8.1% of all compounds tested hit in one or more screens of this group.
ClpP mod = qHTS Assay for Activators of ClpP; 340,000 compounds, 1.9% hits; ATP-dependent Clp protease proteolytic subunit (Bacillus subtilis (strain 168)), P80244; Potency, µM (top dose mostly 57.5 µM), inactives show top-dose activity change, negative = active; purified B. subtilis ClpP, FRET peptide cleavage, 20 min; active means well fitted falling curve with a large enough effect; inconclusive means small, poorly fitted or top-dose-only effect; inactive means no such curve, though single readings can be large or run the other way; further: the source files actives as falling curves though it sought activators and does not explain the sign; nearly all actives have a fitted effect of over 65% in size
Target sequence (P80244 whole entry, looked up): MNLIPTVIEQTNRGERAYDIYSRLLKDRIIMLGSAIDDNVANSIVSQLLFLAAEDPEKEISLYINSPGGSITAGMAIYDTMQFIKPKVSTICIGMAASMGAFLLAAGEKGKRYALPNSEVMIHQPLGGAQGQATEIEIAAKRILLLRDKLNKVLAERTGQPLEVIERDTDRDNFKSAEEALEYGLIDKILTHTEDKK
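FRET quenching reversal measured ClpP activation: 10 microg/mL B. subtilis ClpP at pH 8 with the FRET-FV decapeptide, read at 430 nm after 320 nm excitation. The 20-min minus 0-min signal was scaled between DMSO/no-enzyme wells and ADEP (5.8 microM final).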
Sfp PPTase inh = qHTS Assay for Inhibitors of Bacillus subtilis Sfp phosphopantetheinyl transferase (PPTase); 4'-phosphopantetheinyl transferase ffp (Bacillus subtilis), Q9F4F7; Biochemical Sfp PPTase activity, qHTS; Potency, µM, for the others: largest response in the series, negative = inhibition, hits mostly inhibitors; 310,000 compounds, 3.5% hits; AID 1490, 2009;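 further: the enzyme is Sfp with the accession as filed and its product quenches rhodamine fluorescence; 0% = enzyme reaction without inhibitor and -100% = no enzyme wells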
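Fluorescence-quenching assay with 15 nM Sfp, 5 uM rhodamine-CoA and 12.5 uM BHQ-2-labelled ybbR peptide in pH 7.6 Hepes/MgCl2 buffer. Enzyme was pre-incubated with compound for 15 min at room temperature. Rate was taken from the 30-min fluorescence change (525/598 nm).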
RORgamma inh = qHTS for inhibitors of ROR gamma transcriptional activity; Potency, µM (series often up to 53.6 µM), for inactives: at the highest dose activity change, negative = inhibition, actives largely listed as inhibitors; Nuclear receptor ROR-gamma (Mus musculus), P51450; AID 2551, 2010; Drosophila S2 Gal4-RORgamma UAS-luciferase reporter, 20 h; 310,000 compounds, 5.4% hits; further: on the % scale 0 is the no-effect control and ±100 the full control effect; nearly all actives have a fitted effect of over 60% in size
Target sequence (P51450 whole entry, looked up, the tested form may be a part): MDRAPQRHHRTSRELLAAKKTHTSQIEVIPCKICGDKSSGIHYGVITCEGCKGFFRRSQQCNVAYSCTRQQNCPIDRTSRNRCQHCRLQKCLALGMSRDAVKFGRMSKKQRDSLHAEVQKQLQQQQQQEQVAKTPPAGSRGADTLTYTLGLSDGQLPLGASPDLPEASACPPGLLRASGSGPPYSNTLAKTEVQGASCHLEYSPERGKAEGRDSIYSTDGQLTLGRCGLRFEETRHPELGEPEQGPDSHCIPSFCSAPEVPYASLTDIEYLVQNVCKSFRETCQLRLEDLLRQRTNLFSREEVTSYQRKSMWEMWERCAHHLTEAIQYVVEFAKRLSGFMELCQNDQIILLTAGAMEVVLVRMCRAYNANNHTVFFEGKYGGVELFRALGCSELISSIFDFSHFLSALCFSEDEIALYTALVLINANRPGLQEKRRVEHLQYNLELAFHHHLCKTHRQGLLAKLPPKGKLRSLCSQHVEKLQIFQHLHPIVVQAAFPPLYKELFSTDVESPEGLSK
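Using a luciferase readout, inhibitors were identified by reduced reporter activity in Drosophila cells coexpressing a copper-inducible Gal4–ROR gamma fusion and UAS-driven Photinus luciferase, incubated 20 hr after 700 uM copper sulfate.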
VP16 counter = VP16 counterscreen qHTS for inhibitors of ROR gamma transcriptional activity. Drosophila S2 Gal4-VP16 UAS-luciferase, luminescence, 20 h. AID 2546, 2010. Potency, µM (series often up to 53.6 µM), for inactives: at the highest dose activity, negative = inhibition, actives largely listed as inhibitors. 310,000 compounds, 3.5% hits;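 further: Gal4-VP16 expression switched on by copper sulfate through the metallothionein promoter; on the % scale 0 is the no-effect control and ±100 the full control effect; nearly all actives have a fitted effect of over 50% in size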
PINK1 modulator = A Quantitative High throughput Screen to Identify Chemical Modulators of PINK1 Expression; PINK1 immunofluorescence, high-content cytometry, 24 h; 410,000 compounds, 0.2% hits; Potency, µM (top dose mostly 76.6 µM), for the others: top-dose activation (PINK1 increase), most hits filed as activators; AID 624263, 2012; active means well fitted activation curve with a large enough effect; inconclusive means small, poorly fitted or top-dose-only effect; cell line not stated here; further: % of control where 0% means no effect; nearly all actives have a fitted effect of over 65% in size
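Stable cell line, 250 cells/well, 12 h attachment; compounds pinned at 5 concentrations, 24 h; CCCP control. Fixed with nuclear dye, primary antibodies 12 h at 10 degrees C, secondary plus cell stain; laser-scanning cytometer read.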
Epigenetic derep = Quantitative High-Throughput Screen for Regulators of Epigenetic Control. murine LDR cells, GFP reporter derepression, 30 h. Potency, µM (series often up to 53.9 µM), for inactives: at the top dose GFP activation, actives largely listed as activators. 280,000 compounds, 0.2% hits; further: % of control where 0% means no effect; nearly all actives have a fitted effect of over 60% in size
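Murine LDR cells bearing a silenced CMV-driven GFP reporter were exposed to compound for 30 h at 37 C. After PBS washes, GFP-positive cells (20-120 um objects) counted by laser-scanning microplate cytometry.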
* = called active by the depositor; ? = inconclusive; . = no result given; [ ] = another dose, or the depositor's remark. Unless noted, the call rests on the fitted dose curve; in most records, active means well fitted curve in the direction sought with a large enough effect; inconclusive means small, poorly fitted or top-dose-only effect, or another doubt; inactive means no such curve, though single readings can be large; an effect the other way counts as inactive or inconclusive. Potency means the concentration at half of the fitted maximal effect.

SMILES	ClpP mod	Sfp PPTase inh	RORgamma inh	VP16 counter	PINK1 modulator	Epigenetic derep
COc1cc(OC)cc(C(=O)Nc2nc(-c3nnn(-c4ccc(F)c(Cl)c4)c3C)ns2)c1	6%	.	.	.	5%	-3%
O=C(CCl)Nc1cc(SCC(O)CO)cc([N+](=O)[O-])c1 (stereo unspecified)	.	71µM*	?	5µM*	-2%	-6%
COc1cc2c(cc1NC(=S)NC(=O)c1c(OC)cccc1OC)oc1ccccc12	9%	-7%	3.5µM*	?	2%	0%
CN(C(=S)NC(=O)c1ccc(F)cc1)C1CCCCC1	-2%	-1%	0.89µM*	1.1µM*	3%	.
Cc1ccc(Nc2nc(N)nc(CN3CCN(c4ccccc4F)CC3)n2)cc1	-1%	-8%	11µM*	-4%	3%	1%
O=C(Nc1ccccc1N1CCOCC1)c1cccc([N+](=O)[O-])c1	-7%	-4%	-29%	-7%	1%	0%
CCn1cc(/C=N/NC(=O)c2cc3c(ccc4ccccc43)o2)c2ccccc21	?	7%	7.1µM*	?	9%	-2%
COc1ccccc1/C=N/NC(=O)c1cccc(OC(F)(F)C(F)F)c1	1%	10%	-43%	4%	7%	-2%
O=C1CC(C(=O)N2CCCC(c3nc(-c4ccncc4)ncc3-c3ccccc3)C2)C2(CCCCC2)O1 (stereo unspecified)	.	.	.	.	1%	.
COc1ccc(C(=O)NC(=S)Nc2cccc(S(=O)(=O)N3CCOCC3)c2)cc1	-1%	8%	22µM*	-9%	2%	6%
CCc1ccc(-c2nc(SCC(=O)NCCOC)c(-c3ccc(C)cc3)[nH]2)cc1	28µM*	.	.	.	0%	-1%
CN(C)c1ccc(N=Cc2ccco2)cc1	-3%	45µM*	?	?	4%[38.3 µM]	8%
O=C(CSC1=NS(=O)(=O)c2cc(F)ccc2N1)Nc1ccccc1	0%	.	.	.	-2%	.
COc1cccc(-c2nc3ccccc3s2)c1	28µM*	-4%	-24%	?	?	0%
CC(C)NS(=O)(=O)c1ccc(Oc2ncc(C(F)(F)F)cc2Cl)cc1	-1%	-26%	?	1%	0%	-1%
CCOC(=O)c1ccc(NC(=O)c2ccc(OC(C)C)c(OC)c2)cc1	-1%	4%	-3%	-13%	0%	1%
CSc1cccc(NC(=O)Cn2nnc(C(=O)NCCc3ccccc3)c2N)c1	-1%	.	.	.	0%	8%
CC(C)(C)CC(C)(C)NC(=S)NC1CCN(Cc2ccccc2)CC1	-1%	7%	14µM*	10µM*	6%	2%
CCOC(=O)c1sc(NC(=O)c2cc(-c3ccccc3C)nc3ccccc23)c(C#N)c1C	-3%	45µM*	8.9µM*	8.9µM*	?	-4%
Cc1ccc(CNC(=O)c2ccccc2NS(C)(=O)=O)cc1	28µM*	16%	-1%	-13%	1%	-5%
CCN(C)c1ccc(/C=C/c2ccnc3ccccc23)cc1	0%	.	.	.	2%	.
Cc1cccc(N(C)S(=O)(=O)c2cc3[nH]c(=O)c(=O)[nH]c3cc2C)c1	?	.	.	.	3%	-1%
O=C(Nc1ccc2nc(-c3ccco3)c(-c3ccco3)nc2c1)NC1CC1	0%	5µM*	-14%	29%	1%	0%
Nc1nc2ncn(COCCO)c2c(=O)[nH]1	-11%	.	.	.	1%	.
CCc1ccc(C2CC(=O)Nc3cc4c(cc32)OCO4)cc1 (stereo unspecified)	-1%	.	.	.	3%	0%
SMILES	ClpP mod	Sfp PPTase inh	RORgamma inh	VP16 counter	PINK1 modulator	Epigenetic derep
Cc1cc(O)c(C(c2cccc(Cl)c2)N2CCN(c3ccccc3)CC2)c(=O)n1Cc1ccco1 (stereo unspecified)	-2%	.	.	.	0%	-2%
CCc1ccc(C(=O)C(C)CN2CCCCC2)cc1 (stereo unspecified)	.	8%	-1%	5%	.	.
CCc1nc(SCC(=O)N2c3ccccc3CC2C)c2c(C)c(C)sc2n1 (stereo unspecified)	-3%	-13%	37%	?	.	-2%
COc1cc(/C=C2/C(=N)N3C(=NC2=O)SN=C3S(=O)(=O)C(C)C)ccc1OS(=O)(=O)c1ccccc1	.	56µM*	-2%	0%	.	.
Cc1c(Cl)cccc1NC(=S)N/N=C/c1ccccc1Cl	.	-11%	1µM*	4.5µM*	6%	2%
CC(=O)c1c(-c2ccccc2)[nH]c2ccccc12	-1%	14%	?	2%	3%	.
Cc1nc(N2CCOCC2)c2c(C(=O)Nc3cccc(C(F)(F)F)c3)c(C)oc2n1	1%	.	.	.	0%	-1%
CCOC(=O)c1ccc2c(c1)N(Cc1ccccc1C)C(=O)c1ccccc1S2=O (stereo unspecified)	0%	4%	-20%	22µM*	4%[38.3 µM]	0%
COc1cc(-c2ncc3ccccn23)cc(OC)c1OC	?	50µM*	4%	-4%	13%	-4%
COc1cc(/C=N/NC(=S)Nc2cccc(C(=O)O)c2)ccc1O	-13%	-8%	?	-21%	0%	0%
COc1ccc(/C=N/NC(=S)Nc2cccc(C(=O)O)c2)cc1	.	-25%	3.5µM*	11µM*	1%	-3%
CCOc1ccc(C2NC(=O)c3c(COC)cc(C)nc3N2Cc2ccccc2)cc1OC (stereo unspecified)	4%	.	.	.	3%	0%
CC1CCCC(NC(=O)Cc2ccc(Br)cc2)C1C (stereo unspecified)	1%	2%	-44%	2%	3%	-1%
COC(=O)CC1Oc2cc3oc4c(c3cc2O1)C(=O)CC(C)(C)C4 (stereo unspecified)	.	-14%	5µM*	?	.	1%
N#CC1=C2SCN(C3CCCCC3)CN2C(=O)CC1c1ccc(Cl)cc1 (stereo unspecified)	0%	.	.	.	2%	-1%
CCOCCCNC(=S)NCCNc1nc2ccc(C)cc2cc1C#N	.	-6%	?	7%	1%	0%
CSc1cccc(NC(=O)Cn2ncn3c(cc4ccccc43)c2=O)c1	-23%	.	.	.	-1%	0%
CCCCOc1ccc(S(=O)(=O)N2CCN(c3ccccc3OCC)CC2)cc1	-1%	.	.	.	3%	-2%
COc1ccc(-c2noc(CCCC(=O)Nc3ccc(C(N)=O)cc3)n2)cc1	-1%	8%	1.6µM*	2.5µM*	10%[38.3 µM]	-1%
Cc1cc(/C=C2\SC(=S)NC2=O)c(C)n1C	-7%	-8%	-19%	20%	.	0%
Cc1ccc(S(=O)(=O)N(C(=O)c2ccncc2)c2ccc(OC(=O)c3ccncc3)c3ccccc23)cc1	-8%	25µM*	13µM*	?	-3%	2%
CN(C)S(=O)(=O)c1ccc(C(=O)Nc2nc(-c3cccs3)cs2)cc1	113%	18%	3%	-19%	0%	1%
